# From the supplement of paper PMC6555819
# How the values were obtained:
# Assay in all cases: PBM binding z-score (relative to random genomic background probes); higher = stronger binding; sequences stand for … in GC…GCGATTGACAGCGTAGAATGAAGG
# [1] = system: FXR:RXRa (NR concentration 270 nM, RXRa partner concentration 90 nM)
# How it was run: (§1)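 Ligand-free nuclear receptor dimers were bound for 1 h to custom Agilent 4×180K protein-binding microarrays. Detection used antibodies against each partner (one per run). Binding z-scores rest on regression-normalized fluorescence, with random background probes as the reference.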
# [2] = system: LXRa:RXRa (NR concentration 270 nM, RXRa partner concentration 90 nM)
# How it was run: as §1
# [3] = system: LXRa homodimer (NR concentration 270 nM)
# How it was run: as §1
# [4] = system: LXRb:RXRa (NR concentration 270 nM, RXRa partner concentration 90 nM)
# How it was run: as §1
# [5] = system: LXRb homodimer (NR concentration 270 nM)
# How it was run: as §1
# [6] = system: PPARa:RXRa (NR concentration 270 nM, RXRa partner concentration 90 nM)
# How it was run: as §1
# [7] = system: PPARg:RXRa (NR concentration 180 nM, RXRa partner concentration 90 nM)
# How it was run: as §1
# [8] = system: PPARg:RXRa 270nM:90nM, anti-RXR (NR concentration 270 nM, RXRa partner concentration 90 nM)
# How it was run: as §1
# [9] = system: PPARg:RXRa 30nM:10nM, anti-RXR (NR concentration 30 nM, RXRa partner concentration 10 nM)
# How it was run: as §1
# [10] = system: PPARg:RXRa 90nM:30nM, anti-RXR (NR concentration 90 nM, RXRa partner concentration 30 nM)
# How it was run: as §1
# [11] = system: PPARg:RXRa DBDmut IVT, anti-RXR (DBD mutation: RXRa K156A/R161A, NR concentration 270 nM, RXRa partner concentration 90 nM)
# How it was run: as §1
# [12] = system: PPARg:RXRa IVT, anti-PPARg (NR concentration 270 nM, RXRa partner concentration 90 nM)
# How it was run: as §1
# [13] = system: PPARg DBDmut:RXRa IVT, anti-PPARg (DBD mutation: PPARg1 K132A/R137A, NR concentration 270 nM, RXRa partner concentration 90 nM)
# How it was run: as §1
# [14] = system: PPARg DBDmut IVT, anti-PPARg (DBD mutation: PPARg1 K132A/R137A, NR concentration 270 nM)
# How it was run: as §1
# [15] = system: PPARg homodimer (NR concentration 180 nM)
# How it was run: as §1
# [16] = system: PXR:RXRa (NR concentration 270 nM, RXRa partner concentration 90 nM)
# How it was run: as §1
# [17] = system: PXR homodimer (NR concentration 270 nM)
# How it was run: as §1
# [18] = system: RARa:RXR (NR concentration 270 nM, RXRa partner concentration 90 nM)
# How it was run: as §1
# [19] = system: RARa homodimer (NR concentration 270 nM)
# How it was run: as §1
# [20] = system: RARb:RXRa (NR concentration 270 nM, RXRa partner concentration 90 nM)
# How it was run: as §1
Sequence,PBM binding z-score [1],PBM binding z-score [2],PBM binding z-score [3],PBM binding z-score [4],PBM binding z-score [5],PBM binding z-score [6],PBM binding z-score [7],PBM binding z-score [8],PBM binding z-score [9],PBM binding z-score [10],PBM binding z-score [11],PBM binding z-score [12],PBM binding z-score [13],PBM binding z-score [14],PBM binding z-score [15],PBM binding z-score [16],PBM binding z-score [17],PBM binding z-score [18],PBM binding z-score [19],PBM binding z-score [20]
TCATATAAGTAAACAGGTGAAAGTCCGTAAGTTA,1.27,1.25,0.422,1.2,0.0139,1.55,1.32,2.57,4.41,3.57,3.11,1.31,0.554,1.07,1.13,1.09,0.507,1.19,1.75,0.383
TCGAGTAGGTTAGTCGGGGCATACAGCCAACATA,0.288,0.232,-0.353,0.458,-0.174,0.913,0.365,0.998,1.25,1.07,2.34,1.89,-0.401,-0.126,-0.0659,0.333,0.0501,0.379,-0.329,0.592
TGATATAGGTAATACAGGTGAAAGTCGGCATCTA,0.306,0.701,0.521,0.418,0.00189,2.16,2.39,2.3,1.33,2.05,4.32,4.45,1.57,1.13,1.38,0.409,0.476,0.69,0.77,0.624
ATCCCTAGGTAAAGTTCAGTGAAAGATCGATAGA,0.939,1.71,1.52,1.19,0.53,1.8,2.37,3.48,1.57,3.25,0.383,1.01,0.372,0.771,1.6,1.63,2.29,0.943,1.49,2.39
TCTCGGAGGACACGAAAGGTCGGAGCTCGACATC,1.02,1.14,-0.0519,0.48,-0.636,1.51,0.269,1.36,1.93,1.73,1.24,0.486,-0.405,-0.523,0.582,1.38,-0.652,1.61,-0.809,2.56
TCGAGTAGGTTAGCCGGGGCATTCAGCCAACATA,0.0762,-0.0841,-0.659,0.0461,-1.01,0.893,-0.0642,0.609,0.847,0.701,1.95,1.45,-0.971,-1.01,-0.00962,0.241,-0.374,0.484,-0.48,0.608
CATACAGGGTCACCTAGGCCAGAGTAGGGACGGC,6.41,4.26,0.036,3.35,0.688,5.64,6.1,5.1,2.1,3.77,1.55,4.32,1.86,1.64,1.65,3.56,0.395,4.49,0.259,4.41
CGTCAAAGTTCAGCTAAGGTAACGTAAAGCACGC,4.58,4.17,1.68,2.31,0.319,3.68,3.16,3.94,1.03,2.96,0.23,1.25,0.517,-0.309,1.44,4,1.56,3.29,1.13,4.65
TCATATAGGTAAAAGGTGATAGTCGGTGTGGTAA,1.41,1.28,0.217,1.35,0.351,4.6,8.06,7.95,8.2,8.56,5.2,4.18,1.26,1.38,1.66,0.875,0.988,1.84,1.85,1.17
TATACAGGGTCAAAGGCCAGAGCACGAATGTCGA,6.57,6.15,1.83,4.68,2.53,5.83,7.89,7.51,5.16,7.77,2.75,4.99,1.39,1.27,1.83,4.17,0.0861,5.31,0.94,4.36
CGTCAAAGTTCGAGGTAACGTAACAGAAAGCAGC,1.32,1.25,0.0429,0.91,-0.403,1.74,1.36,1.98,0.481,1.36,0.256,0.878,-1.11,0.105,1.18,1.28,0.589,1.39,0.233,2.73
TCATATAGGTACTACAGGTGAAAGTCGGCATCTA,0.842,1.92,0.924,1.03,0.0353,1.4,0.768,2.18,3.93,2.89,2.86,1.16,0.618,1.02,0.506,0.663,0.0757,0.847,0.606,0.472
TCATATAGGTAAAAGGTGACAGTCGGTGTGGTAA,1.88,1.46,-0.178,1.61,0.00468,5.19,9.43,8.82,8.45,9.66,5.71,5.54,2.29,1.71,1.76,1.36,1.05,2.14,1.41,1.7
ACTATTAGTTGAGACGAGGGCTACCGATAGGTTG,-0.0056,-0.0365,-0.197,-0.414,0.162,-0.477,0.7,-0.127,0.174,0.0258,0.458,0.0737,0.772,0.929,-0.361,-0.232,-0.105,-0.544,0.451,0.191
TCAGTCAGGTGAAGGTAACTCAGGTACGCAGTCG,1.03,1.75,-0.167,0.908,0.224,1.1,0.838,2.17,3.25,2.69,2.31,1.88,0.527,-0.686,0.571,0.5,0.129,0.701,0.00869,1.52
